Only some compounds are listed: those with a hit (about 3.4% of all), similar ones and a draw of the others.
FBW7 activator – human FBW7 E3 ligase activation, primary screen | Q969H0 | AlphaScreen FBW7–phospho-cyclin E peptide binding, activator screen | normalized activity (activation), % at 26.1 µM | 0.13% of 650,000 active | AID 1259310; in the data active means normalized activity above about 1.9%;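 further: purified mutant Fbw7 with reduced substrate affinity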
Target sequence (Q969H0 whole entry, looked up): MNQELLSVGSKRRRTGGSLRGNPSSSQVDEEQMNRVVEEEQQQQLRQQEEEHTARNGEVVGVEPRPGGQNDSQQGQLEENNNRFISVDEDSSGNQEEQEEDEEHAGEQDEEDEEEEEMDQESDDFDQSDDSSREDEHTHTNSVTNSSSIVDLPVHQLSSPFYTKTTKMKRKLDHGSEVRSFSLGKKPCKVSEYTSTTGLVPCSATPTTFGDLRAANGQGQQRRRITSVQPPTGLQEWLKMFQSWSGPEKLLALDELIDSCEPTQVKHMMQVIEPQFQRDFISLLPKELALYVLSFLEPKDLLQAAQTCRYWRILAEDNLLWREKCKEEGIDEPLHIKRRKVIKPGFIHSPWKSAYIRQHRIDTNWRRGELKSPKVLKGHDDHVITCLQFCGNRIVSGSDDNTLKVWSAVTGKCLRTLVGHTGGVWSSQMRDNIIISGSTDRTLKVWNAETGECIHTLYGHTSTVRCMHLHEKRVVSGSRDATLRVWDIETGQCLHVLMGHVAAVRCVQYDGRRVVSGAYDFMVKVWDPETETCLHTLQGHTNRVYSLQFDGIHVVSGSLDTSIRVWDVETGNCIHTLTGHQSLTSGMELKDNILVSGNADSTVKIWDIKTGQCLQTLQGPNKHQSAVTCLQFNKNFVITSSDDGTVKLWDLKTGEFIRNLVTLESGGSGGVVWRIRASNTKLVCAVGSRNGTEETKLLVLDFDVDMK
MITF primary – human MITF inhibition, primary screen. AlphaScreen MITF homodimerization, bead proximity signal. inhibition, % at 2.6 µM. 0.91% of 650,000 active. AID 1259374; in the data active means inhibition above about 50%;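 further: 0% = vehicle wells with protein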
TEAD-YAP block – TEAD-YAP interaction inhibition. HEK-TIYL cells, TEAD-Gal4/YAP UAS-luciferase luminescence. inhibition, % at 9.12 µM. 1.4% of 640,000 active. AID 1259422; in the data active means inhibition above about 32%;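 further: 0% = median of test compound wells and 100% = reference inhibitor wells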
GPR151 ag – human GPR151 activation; Q8TDV0; PathHunter beta-arrestin GPR151 cells, luminescence; activation, % at 11.2 µM; 1% of 650,000 active; in the data active means activation above about 4.9%;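 further: 0% = median of compound wells and 100% = cells with positive control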
An asterisk follows results filed as active.

SMILES | FBW7 activator | MITF primary | TEAD-YAP block | GPR151 ag
CCOC(=O)c1c(C)[nH]c2ccc(Oc3nc(OC)cc(OC)n3)cc12 | 0 | -3 | 41* | 2
CCN1CCN(C(=O)Cn2cnc3sc4c(c3c2=O)CCCC4)CC1 | 0 | 0 | 5 | 3
CNC(=O)c1ccccc1Nc1cc(Nc2ccc(N3CCC(N(C)C)C3)cc2OC)ncc1C#N (stereo not drawn) | 0 | 9 | 44* | -1
NNC(=O)/C(=C\c1ccco1)NC(=O)c1ccccc1 | 0 | -5 | 35* | 0
Cc1cc(C)c(C(=O)/C=C/c2ccccn2)c(=O)[nH]1 | 0 | 12 | 77* | -2
COc1ccc(-c2c(C)sc3[n+]2CCC3)cc1 | 0 | -18 | -4 | -1
O=C1Cc2ccccc2N1C1CCN(CC(O)COc2ccccc2)CC1 (stereo not drawn) | 0 | 1 | 36* | 1
CC1=C/C(=N\Nc2nc3ccccc3[nH]2)CC1 | 0 | 2 | 32* | -9
Cc1ccc2nc(C)c(C(=O)N3CC(C)CC(C)C3)n2c1 (stereo not drawn) | 2.1* | 6 | -1 | -1
c1ccc(-n2cnc3c(NCCN4CCOCC4)nc(Nc4ccccn4)nc32)cc1 | 0 | -6 | 35* | 0
CC(=O)C1=C(O)C(=O)N(CCNCCO)C1c1ccc(Cl)cc1 (stereo not drawn) | 0 | 1 | 8 | 0
CCOCCCNc1ncc2c(n1)CC(c1ccccc1)CC2=O (stereo not drawn) | 0 | 8 | 5 | 0
c1cc2[nH]snc2c2nc(C3CC3)nc12 | 0 | 18 | 38* | -1
C#CCOc1c(Br)cc(/C=C2\SC(NC(C)=O)=NC2=O)cc1OC | 0 | -23 | -2 | -1
CCCc1sc(NC(=O)c2ccc(C)cc2)c(C(=O)O)c1C | 1 | 14 | 52* | -1
O=C(Nc1ccc2oc(-c3cccc(F)c3)nc2c1)c1cc([N+](=O)[O-])ccc1Cl | 0 | 13 | 37* | 0
Cc1cnc(Nc2ccc3ncccc3c2)nc1NCc1cccc(C(F)(F)F)c1 | 0 | 7 | 53* | 5
Oc1c(C(Nc2ncccn2)c2ccco2)ccc2cccnc12 (stereo not drawn) | 0 | 8 | -5 | 0
CCc1ccc(NC(=O)CSC2=Nc3ccccc3C3=NC(Cc4ccccc4)C(=O)N23)cc1 (stereo not drawn) | 0 | 1 | 23 | 2
Cc1ccc(C(C)C)c(Oc2cc(NC(=O)c3nn4c(c3Br)NC(c3cccs3)CC4C(F)(F)F)cc([N+](=O)[O-])c2)c1 (stereo not drawn) | 0 | 10 | 5 | 0
COC(=O)c1c(C)[nH]c(C)c1-c1ccc(OC)cc1 | 0 | 5 | 6 | 2
O=C(NCCOc1ccccc1)c1cccc(Nc2ccc(-n3ccnc3)cc2)n1 | 0 | 11 | 61* | 2
CCOC(=O)c1sc(NC(=O)c2ccc(OCC)cc2)c(C(=O)OCC)c1C | 1 | 1 | -4 | 1
Cc1nnc(SCC(=O)Nc2ccc3ccccc3c2)s1 | 2.0* | 15 | 10 | -1
OCC1CCCN1c1cc(NCCc2ccc(O)cc2)ncn1 (stereo not drawn) | 0 | 10 | 48* | -1
SMILES | FBW7 activator | MITF primary | TEAD-YAP block | GPR151 ag
CCOC(=O)/C(=C/c1ccc(Br)cc1)c1nnc(N)s1 | 0 | 14 | 40* | 2
CN(C)C=Nc1ncc2c3ccccc3n(CCN(C)C)c2c1C#N | 0 | 8 | 16 | -1
Nc1nonc1-n1nnc(C(=O)N/N=C/c2cc([N+](=O)[O-])ccc2O)c1-c1ccccc1 | 0 | 7 | 8 | 0
CC1C=CCC2C(=O)N(c3ccc([N+](=O)[O-])cc3)C(=O)C12 (stereo not drawn) | 0 | 5 | 0 | 2
Cc1nc2c(c(C)nn2C(C)(C)C)c(C)c1CCC(=O)N1CCCCC1 | 0 | 13 | 35* | 0
CC(C)(C)c1ccc(C(=O)Nc2ccc(NC(=O)c3ccc([N+](=O)[O-])cc3)cc2)cc1 | 0 | -5 | 8 | 1
Cc1ccccc1C(=O)Nc1sc2c(c1C(=O)OC(C)C)CCCC2 | 0 | 11 | 3 | -2
COc1cc(/C=N/NC(=O)c2cc(OC)c(OC)c(OC)c2)ccc1O | 0 | 1 | 56* | 1
Cc1nc(NCc2ccccc2)cc(-c2cccnc2)n1 | 0 | 1 | -4 | 1
CCOC(=O)C(C)Oc1ccc2c(=O)c(-c3ccc(OC(C)C)cc3)coc2c1 (stereo not drawn) | 0 | -4 | 0 | 1
O=C(O)CNS(=O)(=O)c1ccc2c(c1)OCCCO2 | 0 | -11 | 7 | 1
CCOc1ccc(N/C=C/C(=O)c2ccccc2)c([N+](=O)[O-])c1 | 0 | 17 | 60* | -6
CC(C)c1cc(C(=O)NCCc2ccccc2)nn1-c1nc2ccccc2s1 | 0 | 2 | 44* | 0
COc1cccc(C(NC(=O)c2ccccc2)c2ccc3cccnc3c2O)c1 (stereo not drawn) | -2 | 17 | 13 | -1
NNc1nc(Nc2ccccc2)nc(Nc2ccccc2)n1 | -1 | 4 | 35* | -1
C/C(CC(=O)Nc1ccccc1C)=N\NC(=O)C(=O)Nc1ccccc1C | 2.0* | -10 | -20 | 1
O=C(O)CCCC(=O)Nc1nc(-c2ccc([N+](=O)[O-])cc2)cs1 | 0 | 19 | 6 | -1
CC1CC(=O)c2cnc(N3CCN(Cc4ccccc4)CC3)nc2C1 (stereo not drawn) | 1 | 10 | -7 | -1
CC(=O)N(C1=C(N2CCCCC2)C(=O)c2ccccc2C1=O)c1ccccc1C | 0 | 14 | 36* | -2
CC1=C(C(=O)Nc2cccc(F)c2)C(c2ccsc2)C2=C(CC(C)(C)CC2=O)N1 (stereo not drawn) | 0 | 0 | 54* | -1
CCCCN(C)C(=O)CSc1nc2ccccc2c(=O)n1CC1CCC(C(=O)NCCc2ccccc2)CC1 (stereo not drawn) | 1.9* | 20 | -19 | -2
Cc1[nH]c2ccccc2c1C(=O)CCl | 2.3* | 18 | 5 | -2
Cc1cc(C)cc(NC(=O)C2CCCN2S(=O)(=O)c2ccc(Cl)cc2)c1 (stereo not drawn) | 0 | 1 | -1 | 0
Cc1ccc2c(c1)C(C)CC(C)(C)N2C(=O)CN1CCN(C)CC1 (stereo not drawn) | 0 | -4 | -3 | 2
O=C1N=C(N2CCOCC2)S/C1=C/c1ccc(O)cc1 | 0 | 8 | 47* | 0
SMILES | FBW7 activator | MITF primary | TEAD-YAP block | GPR151 ag
CCOC(=O)c1cccc(C(=O)NC2=NN(c3ccccc3)C(=O)C2)n1 | 51* | -25 | 0 | 1
CC(C)(C)c1ccc(C(=O)CC2(O)C(=O)N(CCc3ccccc3)c3ccccc32)cc1 (stereo not drawn) | 0 | 3 | 5 | 1
COc1ccccc1OCC(=O)NC1CCCCCCCCCCC1 | 1 | 17 | 4 | -1
COc1ccc(Nc2nc(N3CCCC3)nc3[nH]ncc23)cc1 | 0 | -14 | 48* | 0
O=C(O)c1ccc(-c2cnc3ccc(NC4CCC(O)CC4)nn23)cc1 (stereo not drawn) | 0 | -10 | 0 | 0
CCOC(=O)C1(CC2CC2)CCN(S(=O)(=O)c2cc(Cl)ccc2OC)CC1 | 0 | 13 | -2 | 0
CC(=O)c1cccc(NC(=O)c2cccc(Cl)c2)c1 | 0 | -1 | -22 | 0
CCCc1nnc(NC(=O)c2ccccc2C)s1 | 0 | 4 | -47 | -1
CCCCOC(=O)c1cccc(NC(=O)c2ccccc2C)c1 | 1 | 2 | -1 | -1

From PubChem
